Source: PubChem (National Center for Advancing Translational Sciences (NCATS))
GRP78 ERSR act = qHTS for Inducers of the Endoplasmic Reticulum Stress Response (ERSR) in Human Glioma: qHTS; 0.02% of 420,000 active; U87-MG GRP78 promoter luciferase reporter, 16 h; AID 602332, 2012; Potency, µM, inactives show top-dose activation, usual class: activators; further: potency means the concentration at half of the fitted maximal effect; series mostly up to about 76 µM; % of control where 0% means no effect; nearly all actives have a fitted effect of over 35% in size
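Stably transfected U87-MG human glioma cells carrying a GRP78-based luminescent sensor were seeded at 1000 cells/well, pin-dosed with compounds and incubated 16 h. Luciferase reagent was then added, and end-point luminescence was read after 10 min at room temperature.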
Mito fusion act = qHTS Assay for Small Molecule Inhibitors of Mitochondrial Division or Activators of Mitochondrial Fusion | 0.23% of 320,000 active | S. cerevisiae fusion-defective mutant growth rescue, CellTiterGlo 48 h | Potency, µM (titrated, usually from 46.1 µM), for the others: top-dose growth rescue (activation), usual class: activators; further: potency means the concentration at half of the fitted maximal effect; % of control where 0% means no effect; nearly all actives have a fitted effect of over 45% in size
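Yeast fusion mutant, YPEG (non-fermentable carbon), compound, 48 h at 37C non-permissive; CellTiterGlo added, 10 min RT, luminescence read. Rescued growth = division inhibition.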
A549 tox = Nrf2 qHTS screen for inhibitors: counterscreen for cytotoxicity; 0.16% of 390,000 active; A549 ARE-Fluc cells, CellTiter-Fluor viability, 18-24 h; Potency, µM (titrated, usually from 46 µM), for inactives: top-dose activity change, negative = cytotoxicity, actives largely listed as inhibitors; further: potency means the concentration at half of the fitted maximal effect; on the % scale 0 is the no-effect control and ±100 the full control effect
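Cytotoxicity counterscreen: CellTiter-Fluor fluorescence was measured in A549 ARE_Fluc cells after 18-24 h of compound exposure in a concentration series. The subsequent BugLite luminescent read reports ARE-luciferase activity.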
miR-21 reporter = qHTS Assay for Modulators of miRNAs and/orActivators of miR-21 | HeLa miR-21 FLuc reporter, luciferase, 48 h | Potency, µM (titrated, usually from 38.3 µM), for inactives: at the top dose activity change, positive = activation, actives largely listed as activators | 340,000 tested, under 10 active | AID 2288, 2010;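 further: % of control where 0% means no effect; miR-21 action dims this reporter so a rising signal means less miR-21 action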
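Luminescence from a firefly luciferase reporter carrying a miR-21 binding site downstream, stably expressed under a CMV promoter in HeLa cells that make miR-21 endogenously, reports miRNA modulation after 48 h compound exposure up to approximately 40uM final.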
Nrf2 activator = qHTS of Nrf2 Activators; AREc32 ARE-luciferase reporter (MCF7-derived line), luminescence, 24 h; Potency, µM (top dose mostly 46.1 µM), for the others: top-dose activation, most hits filed as activators; 0.31% of 410,000 active; further: potency means the concentration at half of the fitted maximal effect; % of control where 0% means no effect; nearly all actives have a fitted effect of over 65% in size
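Luminescent ARE reporter assay in AREc32_Fluc cells: overnight plating at 37 deg C, 24 hr compound incubation, Steady-Glo added, 30 min RT before reading.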
Nrf2 block = Nrf2 qHTS screen for inhibitors; A549 ARE-Fluc reporter, luciferase luminescence, 18-24 h; Potency, µM (titrated, usually from 46 µM), inactives show top-dose activity change, negative = inhibition, most hits filed as inhibitors; 2.1% of 360,000 active; further: potency means the concentration at half of the fitted maximal effect; on the % scale 0 is the no-effect control and ±100 the full control effect; nearly all actives have a fitted effect of over 60% in size
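A549 ARE_Fluc cells (5000/well, 5% FBS OPTI-MEM) pre-incubated 2 h, then treated with compounds 18-24 h at 37C/5% CO2 in concentration-response. CellTiter-Fluor viability read first; BugLite luciferase luminescence after 15 min at room temperature gives Nrf2 activity.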
* marks the source's active call; other numbers are inactive results; ! = not active in a repeat. Shown are actives, neighbours in structure and some others; about 2.3% of the full set was active somewhere. The call rests on the fitted dose curve; in most records, active means well fitted curve in the direction sought with a large enough effect; inconclusive means small, poorly fitted or top-dose-only effect, or another doubt; inactive means no such curve, though single readings can be large; an effect the other way counts as inactive or inconclusive.

Results for CCCCNS(=O)(=O)c1ccc(S(=O)(=O)NCc2ccncc2)cc1 ?
GRP78 ERSR act: -4%; Mito fusion act: 1%; A549 tox: -16%; miR-21 reporter: 12%; Nrf2 activator: 0%; Nrf2 block: 7.3µM*

What do the screens show for `COc1cc2c(cc1OC)C(c1ccccc1C(F)(F)F)CC(=O)N2` (configuration not stated)?
GRP78 ERSR act: -1%; Mito fusion act: 2%; A549 tox: -3%; miR-21 reporter: 7%; Nrf2 activator: 0%; Nrf2 block: inconclusive

Results for CCCc1[nH]nc2c1C(C1CCCCC1)C(C#N)=C(N)O2 (configuration not stated) ?
GRP78 ERSR act: 35µM*; Mito fusion act: 3%; A549 tox: -8%; miR-21 reporter: 16%; Nrf2 activator: 25%; Nrf2 block: -10%

What do the screens show for `Cc1c(C(=O)N(Cc2ccc(Cl)cc2)C2CCS(=O)(=O)C2)oc2ccccc12` (configuration not stated)?
GRP78 ERSR act: -6%; Mito fusion act: 14µM*; A549 tox: inconclusive; miR-21 reporter: -4%; Nrf2 activator: 0%; Nrf2 block: inconclusive

Results for CCOC(=O)N1CCN(C(=O)CN2C(=O)CC(C)(C)S(=O)(=O)c3ccccc32)CC1 ?
GRP78 ERSR act: -3%; Mito fusion act: -3%; A549 tox: 21%; miR-21 reporter: 1%; Nrf2 activator: 0%; Nrf2 block: 3%

Results for O=C(CN(c1cccc(Cl)c1)S(=O)(=O)c1ccc(Cl)cc1)NCc1ccccn1 ?
GRP78 ERSR act: -1%; Mito fusion act: -3%; A549 tox: inconclusive; miR-21 reporter: 15%; Nrf2 activator: 2%; Nrf2 block: 21µM*

Results for O=C(c1ccco1)N1CCN(c2ncnc3c2[nH]c2ccc(Br)cc23)CC1 ?
GRP78 ERSR act: -10%; Mito fusion act: 5%; A549 tox: -17%; miR-21 reporter: 11%; Nrf2 activator: -1%; Nrf2 block: 8.2µM*

Results for COC(=O)c1sc(N2C(=O)C(O)=C(C(=O)c3ccc(C)o3)C2c2ccco2)nc1C (configuration not stated) ?
GRP78 ERSR act: 0%; Mito fusion act: 0%; A549 tox: -4%; miR-21 reporter: -5%; Nrf2 activator: 9%; Nrf2 block: 3%

How did O=C(CN1CCN(S(=O)(=O)c2ccccc2F)CC1)Nc1ccccc1C(=O)c1ccccc1 do in these assays?
GRP78 ERSR act: -2%; Mito fusion act: 1%; A549 tox: -12%; miR-21 reporter: 14%; Nrf2 activator: 4%; Nrf2 block: 15µM*

How did Cc1ccc(CNC(=O)C2CCC(CNc3nc(=S)[nH]c4ccccc34)CC2)cc1 (configuration not stated) do in these assays?
GRP78 ERSR act: -2%; Mito fusion act: 4%; A549 tox: -6%; miR-21 reporter: -3%; Nrf2 activator: 2%; Nrf2 block: inconclusive

Results for O=C(Nc1cccc(S(=O)(=O)N2CCCCC2)c1)c1ccccc1NS(=O)(=O)c1ccc(F)cc1 ?
GRP78 ERSR act: -1%; Mito fusion act: -2%; A549 tox: -11%; miR-21 reporter: inconclusive; Nrf2 activator: 0%; Nrf2 block: inconclusive

How did COc1ccccc1N1CCN(C(=O)C2CCN(S(=O)(=O)c3ccc4c(c3)CC(C)N4C(=O)C3CC3)CC2)CC1 (configuration not stated) do in these assays?
GRP78 ERSR act: 1%; Mito fusion act: 26%; A549 tox: -5%; miR-21 reporter: 29%; Nrf2 activator: 0%; Nrf2 block: 26µM*

How did COc1cccc(-c2ccc(NC(=O)C3CCCN(Cc4cc(C)[nH]n4)C3)cc2)c1 (configuration not stated) do in these assays?
GRP78 ERSR act: 0%; Mito fusion act: 0%; A549 tox: -8%; miR-21 reporter: -9%; Nrf2 activator: 7%; Nrf2 block: 2%

How did CC(C)CN(C(=O)COC(=O)C12CC3CC(CC(C3)C1)C2)c1c(N)n(Cc2ccccc2)c(=O)[nH]c1=O do in these assays?
GRP78 ERSR act: -6%; Mito fusion act: -4%; A549 tox: inconclusive; Nrf2 activator: 0%; Nrf2 block: 26µM*

Results for CCN1CCc2c(OCC(=O)N3N=C(c4cccs4)CC3c3ccc(F)cc3)cccc2C1=O (configuration not stated) ?
GRP78 ERSR act: -3%; Mito fusion act: inconclusive; A549 tox: -22%; miR-21 reporter: -14%; Nrf2 activator: 1%; Nrf2 block: 23µM*

What do the screens show for `COCCCNC(=S)N1CCC(NC(=O)Nc2ccc(C)cc2)CC1`?
GRP78 ERSR act: -1%; Mito fusion act: -6%; A549 tox: 0%; miR-21 reporter: 0%; Nrf2 activator: -1%; Nrf2 block: -21%

Results for CC(=O)N(c1ccccc1Cl)S(=O)(=O)c1ccc(Cl)cc1 ?
GRP78 ERSR act: -4%; Mito fusion act: -4%; A549 tox: 0%; miR-21 reporter: -3%; Nrf2 activator: 0%; Nrf2 block: -6%

What do the screens show for `CC(=O)c1ccc(NS(=O)(=O)c2cc3c(cc2C)N(C(C)=O)CCO3)cc1`?
GRP78 ERSR act: 0%; Mito fusion act: -3%; A549 tox: -7%; miR-21 reporter: 5%; Nrf2 activator: 0%; Nrf2 block: 2%

How did CCOC(=O)c1sc2nc(C)nc(NCc3ccc(F)cc3)c2c1C do in these assays?
GRP78 ERSR act: 0%; Mito fusion act: -36%; A549 tox: 0%; miR-21 reporter: 3%; Nrf2 activator: 2%; Nrf2 block: inconclusive

What do the screens show for `Cc1ccccc1CC1(CO)CCCN(C(=O)c2cc(Cl)ccc2F)C1` (configuration not stated)?
GRP78 ERSR act: -1%; Mito fusion act: inconclusive; A549 tox: -9%; miR-21 reporter: -3%; Nrf2 activator: 0%; Nrf2 block: 12µM*

What do the screens show for `C/C(=N\NC(=O)c1cc(-c2ccccn2)nc2ccccc12)c1cccc([N+](=O)[O-])c1`?
GRP78 ERSR act: -3%; Mito fusion act: 13%; A549 tox: -8%; miR-21 reporter: 0%; Nrf2 activator: 0%; Nrf2 block: -24%

Results for N/C(=N\OC(=O)CCCOc1ccccc1)c1cccc([N+](=O)[O-])c1 ?
GRP78 ERSR act: 0%; Mito fusion act: -5%; A549 tox: 17%; miR-21 reporter: -5%; Nrf2 activator: -1%; Nrf2 block: -7%

How did Cc1[nH]c2ccccc2c1/C=C/c1cc[n+](C)cc1 do in these assays?
GRP78 ERSR act: -3%; Mito fusion act: -6%; A549 tox: 8.2µM*; miR-21 reporter: 20%; Nrf2 activator: -1%; Nrf2 block: 2.1µM*

What do the screens show for `Cc1occc1C(=O)N/N=C/C(Br)=C\c1ccccc1`?
GRP78 ERSR act: -2%; Mito fusion act: -12%; A549 tox: 1%; miR-21 reporter: -8%; Nrf2 activator: 14µM*; Nrf2 block: inconclusive

What do the screens show for `Cc1nc2ccc(S(=O)(=O)Nc3cc(-c4nc5cccnc5s4)ccc3C)cc2s1`?
GRP78 ERSR act: -1%; Mito fusion act: inconclusive; A549 tox: -11%; miR-21 reporter: -26%; Nrf2 activator: 1%; Nrf2 block: 19%
